# Tests used:
# Conditions in all cases: concentration: 1 μM, replicates: in singlicate; n = 1
# [1] = system: RPS6KA5(Kin.Dom.2-C-terminal)
# [2] = system: T1, RSK1(Kin.Dom.1-N-terminal)
# T1 construct: gene RPS6KA1
# [3] = system: T2, RSK1(Kin.Dom.2-C-terminal)
# T2 construct: gene RPS6KA1
# [4] = system: T3, RSK2(Kin.Dom.1-N-terminal)
# T3 construct: gene RPS6KA3
# [5] = system: T4, RSK2(Kin.Dom.2-C-terminal)
# T4 construct: gene RPS6KA3
# [6] = system: T5, RSK3(Kin.Dom.1-N-terminal)
# T5 construct: gene RPS6KA2
# [7] = system: T6, RSK3(Kin.Dom.2-C-terminal)
# T6 construct: gene RPS6KA2
# [8] = system: T7, RSK4(Kin.Dom.2-C-terminal)
# T7 construct: gene RPS6KA6
# S6K1 = system: S6K1
# SBK1 = system: SBK1
# SGK2 = system: SGK2
# SGK3 = system: SGK3
# SGK = system: SGK
# SIK2 = system: SIK2
# SIK = system: SIK
# SLK = system: SLK
# SNARK = system: T8, SNARK
# T8 construct: gene NUAK2
# SNRK = system: SNRK
# SRC = system: SRC
# [9] = system: T9, RSK4(Kin.Dom.1-N-terminal)
# T9 construct: gene RPS6KA6
# 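Note: KINOMEscan kinase panel screen.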
Structure (SMILES),%Inh [1] [%],%Inh [2] [%],%Inh [3] [%],%Inh [4] [%],%Inh [5] [%],%Inh [6] [%],%Inh [7] [%],%Inh [8] [%],%Inh (S6K1) [%],%Inh (SBK1) [%],%Inh (SGK2) [%],%Inh (SGK3) [%],%Inh (SGK) [%],%Inh (SIK2) [%],%Inh (SIK) [%],%Inh (SLK) [%],%Inh (SNARK) [%],%Inh (SNRK) [%],%Inh (SRC) [%],%Inh [9] [%]
CCc1nc(-c2cccc(C)c2)c(-c2ccnc(NC(=O)c3ccccc3)c2)s1,1,0,53,0,39,0,5,46,0,5,17,0,13,0,25,0,0,19,5,
FC(F)(F)c1ccc(-c2cc(-c3c[nH]nc3-c3ccccn3)ccn2)cc1 [GW599550],15,20,7,0,2,12,5,42,2,8,9,12,0,0,0,23,10,100,3,0
C[C@@H]1CCN(C(=O)CO)C[C@@H]1N(C)c1ncnc2[nH]ccc12,13,0,4,0,0,0,23,30,1,0,0,1,0,0,10,0,10,3,6,0
Cc1ccc(O)cc1Nc1cc(C(F)(F)F)nc2ccc(-c3ccncc3)cc12 [GW630823],9,0,0,0,0,0,5,14,0,0,3,0,14,11,4,26,0,0,18,4
Cn1cc(-c2ccc3c(c2)CCN3C(=O)Cc2cccc(C(F)(F)F)c2)c2c(N)ncnc21 [GSK2606414],0,0,2,18,0,0,0,12,4,9,1,21,19,0,0,14,14,1,5,0
Nc1nc(-c2ccccn2)c(-c2ccnc3ccccc23)s1 [GW548057],33,5,39,0,9,0,1,76,0,0,0,6,0,0,0,7,0,0,12,0
Nc1nc(-c2ccc3c(N)n[nH]c3c2)cc(N2CCCCC2)n1 [GSK2228768],0,0,0,0,0,15,0,0,0,3,0,0,0,0,0,5,0,0,15,0
O=c1cc(N2CCOCC2)nc2n(Cc3cccc(Cl)c3)ccn12 [GSK2296823],7,10,0,21,27,0,0,19,0,32,0,13,0,9,0,0,0,5,2,0
CNc1nccc(-c2c(-c3ccc(F)cc3)ncn2CCCN2CCOCC2)n1 [SB-222516],17,5,0,9,55,3,0,87,2,0,15,44,10,0,12,5,24,18,0,7
OCCOCCn1ccc2ncnc(Nc3ccc(Oc4cccc(Cl)c4)c(Cl)c3)c21,0,0,0,0,0,3,4,2,0,0,0,0,0,0,0,39,0,0,0,0
COc1cc2c(Nc3cccc(NC(=O)c4ccccc4)c3)ncnc2cc1OCCCN1CCOCC1 [GSK223810],0,2,0,18,20,13,11,14,0,34,13,1,0,7,0,0,0,0,94.7,20
CS(=O)(=O)CCNCc1ccc(-c2ccc3ncnc(Nc4ccc(OCc5ccccc5)c(Cl)c4)c3c2)o1.Cl [GW574783],0,0,0,4,29,17,6,8,0,3,0,0,11,0,0,25,0,0,2,6
O=C(Nc1ccccc1F)NC1CCN(c2ccnc(Nc3ccc(F)cc3)n2)C1 (stereo not shown) [GSK1379722],19,8,0,14,28,13,0,0,11,21,0,0,0,0,0,5,0,0,0,0
Cl.Cl.c1ccc(-c2cc3ccncc3cc2OC2CCNCC2)cc1 [GSK1122999],8,22,21,9,55,0,6,30,7,12,7,11,0,0,0,40,23,14,0,0
FC(F)(F)c1cc(Nc2nccc(-c3c(-c4ccc(Cl)cc4)nn4ncccc34)n2)ccc1Cl [GW829351],0,0,28,11,0,0,0,45,0,0,0,0,0,0,0,0,0,0,0,0
CCn1c(-c2ccncc2)nc2cnccc21 [SB-735216],0,19,16,19,34,8,40,39,32,20,19,28,5,0,19,8,21,17,0,14

Structure (SMILES),%Inh [1] [%],%Inh [2] [%],%Inh [3] [%],%Inh [4] [%],%Inh [5] [%],%Inh [6] [%],%Inh [7] [%],%Inh [8] [%],%Inh (S6K1) [%],%Inh (SBK1) [%],%Inh (SGK2) [%],%Inh (SGK3) [%],%Inh (SGK) [%],%Inh (SIK2) [%],%Inh (SIK) [%],%Inh (SLK) [%],%Inh (SNARK) [%],%Inh (SNRK) [%],%Inh (SRC) [%],%Inh [9] [%]
O=C(Nc1n[nH]c2nc(-c3ccco3)c(Br)cc12)c1ccc(CN2CCCC2)cc1.O=C(O)[C@H](O)[C@@H](O)C(=O)O [SB-742352],0,5,0,3,0,0,0,0,11,12,1,0,17,3,0,25,0,0,22,13
COC(=O)c1cccc(NC(=O)NCCNc2ccnc(Nc3ccc(F)cc3)n2)c1 [GSK1379883],4,30,0,0,0,0,0,11,0,3,0,0,0,0,0,4,0,0,0,0
O=C(CCO)NCCn1ccc2ncnc(Nc3ccc(Oc4cccc(C(F)(F)F)c4)c(Cl)c3)c21,0,0,0,0,0,3,4,0,0,0,0,0,0,16,10,37,0,0,0,0
CC(C)N1CCC(n2cnc(-c3ccc(F)cc3)c2-c2ccnc(N)n2)CC1 [SB-223132],0,0,56,3,29,12,4,66,0,0,0,0,0,4,14,12,0,0,0,0
Nc1nc(-c2ccc3c(N)n[nH]c3c2)cc(N2CCC[C@@H](C(=O)Nc3ccccc3)C2)n1.O=C(O)C(F)(F)F.O=C(O)C(F)(F)F [GSK2288359],6,20,13,0,0,7,0,5,0,0,0,8,0,0,0,0,21,0,0,0
Nc1nccc2scc(-c3ccc4c(c3)CCN4C(=O)Cc3cc(F)ccc3F)c12 [GSK2587663],0,12,15,3,7,29,0,13,0,11,0,0,0,0,0,13,0,8,0,0
CS(=O)(=O)CCNCc1nc(-c2ccc3ncnc(Nc4ccc(OCc5cccc(F)c5)c(Cl)c4)c3c2)cs1.Cl [GW583340],9,22,10,0,0,0,11,25,6,0,0,0,0,0,0,20,0,0,0,0
Cl.c1ccc(Cn2ccc3cc(Nc4ncnc5ccccc45)ccc32)cc1 [GW275568],39,41,23,0,34,2,4,26,0,0,0,46,0,2,0,32,35,14,4,0
CC(C)(C)c1ccc(-n2cnc3c(N)ncnc32)cc1 [SKF-97263],0,0,16,0,28,8,0,0,10,11,0,15,2,7,0,13,18,0,1,15
Clc1cccc(-c2nc(Nc3ccncc3)c3ccccc3n2)c1 [GW873004],16,0,10,49,40,0,2,24,0,0,11,0,6,0,63,43,0,0,0,0
CN1CCC(n2cnc(-c3ccc(F)cc3)c2-c2ccnc(NC3CCNCC3)n2)CC1 [SB-229482],0,17,23,9,43,18,30,51,25,0,87,0,0,0,12,0,0,1,0,0
CCc1nc(-c2cccc(N(C)S(=O)(=O)c3ccccc3)c2)c(-c2ccnc(Nc3ccc(N4CCN(C(C)=O)CC4)nc3)n2)s1 [GSK1645895],2,26,24,0,1,8,23,20,7,5,0,19,0,0,0,3,23,0,16,0
c1ccc(-c2ccc3c(-c4ccnc(Nc5ccc6c(c5)OCCO6)n4)cnn3n2)cc1 [GW818941],7,0,2,0,23,0,3,4,3,7,0,8,12,10,3,20,4,0,0,0
Oc1ccc2ncnc(Nc3ccc(OCc4ccccc4)cc3)c2c1 [GI262866],0,0,0,0,0,5,0,0,0,5,0,0,6,0,0,1,0,0,0,0
O=C(NCCCN1CCCC1=O)c1cnc(NCc2cc(Cl)ccc2Cl)nc1NC1CCNCC1,0,100,5,0,0,39,8,17,26,0,0,0,0,0,7,14,0,0,0,0
